High-throughput results: PubChem BioAssay, The Scripps Research Institute Molecular Screening Center
Most compounds without a hit are left out; they make up all but 3.4% or so of the library.
TEAD-YAP block: TEAD-YAP interaction inhibition | HEK-TIYL cells, TEAD-Gal4/YAP UAS-luciferase luminescence | inhibition, % at 9.12 µM | 640,000 compounds, 1.4% hits | AID 1259422; in the data active = inhibition above about 32%
FBW7 activator: human FBW7 E3 ligase activation, primary screen | AlphaScreen FBW7–phospho-cyclin E peptide binding, activator screen | 650,000 compounds, 0.13% hits | normalized activity (activation), % at 26.1 µM; in the data active = normalized activity above about 1.9%;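 also: purified mutant Fbw7 with reduced substrate affinity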
MITF inh: blocks human microphthalmia-associated transcription factor; 650,000 compounds, 0.91% hits; O75030; AlphaScreen MITF homodimerization, bead proximity signal; inhibition, % at 2.6 µM; in the data active = inhibition above about 50%
GPR151 ag: human GPR151 activation | PathHunter beta-arrestin GPR151 cells, luminescence | 650,000 compounds, 1% hits | Q8TDV0 | activation, % at 11.2 µM | AID 1508602; in the data active = activation above about 4.9%
Target sequence (Q8TDV0 whole entry, looked up): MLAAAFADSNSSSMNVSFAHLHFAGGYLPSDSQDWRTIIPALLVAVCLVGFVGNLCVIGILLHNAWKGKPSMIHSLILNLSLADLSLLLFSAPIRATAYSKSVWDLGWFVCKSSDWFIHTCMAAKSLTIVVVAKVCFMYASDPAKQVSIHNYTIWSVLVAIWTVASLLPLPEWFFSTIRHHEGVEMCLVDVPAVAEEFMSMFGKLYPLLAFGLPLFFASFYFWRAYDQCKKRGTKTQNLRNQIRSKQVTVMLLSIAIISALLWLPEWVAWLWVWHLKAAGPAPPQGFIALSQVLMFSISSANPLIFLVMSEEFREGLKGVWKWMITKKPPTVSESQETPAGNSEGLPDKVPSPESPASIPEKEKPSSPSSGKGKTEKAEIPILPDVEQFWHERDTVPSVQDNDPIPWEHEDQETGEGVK
Of the large screens only hits and unclear results are named; the others gave an inactive call.

Cc1cccc(-c2nc3ccccc3c(=O)n2NCc2cccc(Br)c2)c1	none
COC(=O)c1ccc([C@@H]2Nc3ccc(C(=O)O)cc3[C@@H]3C=CC[C@@H]32)cc1	MITF inh 72.8
O=C(NCCCO)/C(=C/c1ccc2c(c1)OCO2)NC(=O)c1ccccc1Cl	none
Cc1ccn2cc(-c3ccccc3Br)nc2c1	TEAD-YAP block 33
Cc1ccccc1Nc1cc(N2CCOCC2)c2noc3c2c1C(=O)c1ccccc1-3	MITF inh 55
COc1ccc(C2CC(=O)C3=C(C2)NC(C)=C(C(=O)OC2CCCC2)C3c2cccc(Cl)c2)cc1OC (configuration not stated)	none
CCCn1c(=O)c2c(nc3n(-c4ccccc4CC)c(C)c(C)n23)n(C)c1=O	none
COc1cc(/C=N/NC(=O)c2c(C)nc3ccc(Cl)cn23)cc(OC)c1OC	FBW7 activator 16.1
Cc1cc(Nc2ccc(N3CCOCC3)cc2)nc(Nc2ccc(C(F)(F)F)cc2)n1	none
COC(=O)c1ccccc1NC(=O)C(C)n1c2ccccc2c2nc(=O)cc(C)n21 (configuration not stated)	none
COc1ccc([N+](=O)[O-])cc1N=Cc1cccc([N+](=O)[O-])c1	none
N#Cc1c(SCc2ccc(Cl)cc2)nc2c(c1-c1cccs1)CC/C2=C\c1cccs1	none
Cc1c(C(=O)Nc2cccc(F)c2)nnn1-c1ccccc1F	TEAD-YAP block 43
COc1ccc(C2CC(=O)c3c([nH]c(C(=O)OCCSC)c3C)C2)cc1OC (configuration not stated)	TEAD-YAP block 43.7
Cc1ccccc1CN(C)CCc1ccccn1	none
Oc1cccc(/C=C/c2ccc3cccc(OCc4ccccc4)c3n2)c1	none
CC1(C)C(=O)C2(C(=O)Nc3ccc(NC(=O)C45CCC(C4)C(C)(C)C5=O)cc3)CCC1C2	none
CCCOc1ccc(C(=O)NC(=S)Nc2ccccn2)cc1	TEAD-YAP block 50.8
COC(=O)c1ccc(/C=N\NC(=O)CNc2ccc(C)cc2)cc1	none
Cc1ccc(C)c(-n2c3nc(=O)[nH]c(=O)c-3cc3cc([N+](=O)[O-])ccc32)c1	TEAD-YAP block 57
CCOc1cc(S(=O)(=O)NC2CC(C)(C)NC(C)(C)C2)c(C)cc1C	none
Cc1ccc(NC(=O)Nc2ccc(Cl)cc2)cc1Br	none
O=C(O)/C=C/C(=O)Nc1ccc(Oc2ccc(Oc3ccc(NC(=O)/C=C/C(=O)O)cc3)cc2)cc1	TEAD-YAP block 39
CC(=O)C1C(c2ccc(F)cc2)C2C(C)=NN=C2CC1(C)O (configuration not stated)	none
COc1ccccc1N(/C=C1\Sc2ccccc2C1=O)C(C)=O	TEAD-YAP block 78.6
CC(C)CNC(=O)c1ccc2c(c1)CC(c1nc3ccc(-c4ccnc(N)n4)cc3[nH]1)CO2 (configuration not stated)	FBW7 activator 2.3
NS(=O)(=O)c1ccc(N/N=C/c2ccc(O)c(O)c2O)c([N+](=O)[O-])c1	MITF inh 70
Nc1ncnc(N2CCc3ccccc32)c1[N+](=O)[O-]	TEAD-YAP block 36.2
NC(=O)C1CCN(Cc2ccc(Cl)cc2)CC1	none
COc1ccc(-c2cc(C(=O)N3C(C)CCCC3C)[nH]n2)cc1 (configuration not stated)	none
CN(C)c1ccc(/C=C2\N=C(c3ccccc3F)OC2=O)cc1	none
COc1ccc2nc(NC(=O)c3ccco3)sc2c1	TEAD-YAP block 42
C=CCOc1ccccc1/C=N/NS(=O)(=O)c1ccc(Cl)cc1	none
COc1ccc(O)c(C(=O)c2coc(=N)c(C(=O)Nc3cc(C)c(Cl)cc3OC)c2)c1	none
O=C(c1nc2ccccn2c1CNCC1(N2CCCCC2)CCCC1)N1CCCC1	none
CCCCN(C)CCC(=O)Nc1cccc(F)c1	none
CC1(C)CC(=O)C=C(NNC(=O)c2ccc(O)cc2)C1	none
O=C(NC1CCCC1)C(c1ccco1)N(Cc1cccs1)C(=O)c1ccco1 (configuration not stated)	none
Cc1cccc(C)c1N(C)S(=O)(=O)c1ccc2[nH]cc(C(=O)NCc3cccnc3)c(=O)c2c1	TEAD-YAP block 34.0
Nc1cccc(-c2nc(NCCN3CCOCC3)c3ncn(-c4ccsc4)c3n2)c1	TEAD-YAP block 53
Cc1ccn2cc(-c3ccc(I)cc3)nc2c1	TEAD-YAP block 79
Cc1ccc(/C=C2/SC(=S)N(c3ccc(O)c(C(=O)O)c3)C2=O)o1	MITF inh 82.8
O=[N+]([O-])/C(=C/c1ccc2c(c1)OCCO2)c1ccccc1	TEAD-YAP block 65
COCCNCCOc1ccccc1OC	none
CCOc1cc(/C=C2\C(=O)ON=C2C)cc(Br)c1OCC	none
NC(=O)c1c(O)c2c([nH]c1=O)CCCC2	none
COc1ccccc1-c1cnc2ccc(NCc3cc(OC)c(OC)c(OC)c3)nn12	TEAD-YAP block 59
CCOCCn1cnc2sc(C(=O)Nc3nc4ccccc4s3)c(C)c2c1=O	TEAD-YAP block 48.5
Cc1ccc2nc(Nc3ccc(C(=O)Nc4ccccc4Cl)cc3)nc(-c3ccccc3)c2c1	none
COc1cc(C(=O)N2N=C(c3ccccc3)CC2c2ccccc2)cc(OC)c1OC (configuration not stated)	TEAD-YAP block 53
CN1C(=O)C2Cc3c([nH]c4ccccc34)C(c3cccnc3)N2C1=S (configuration not stated)	none
c1ccc(CN2CCC(Nc3ncnc4nc(Nc5ccc(N6CCOCC6)cc5)[nH]c34)CC2)cc1	none
CC(C)c1ccc2oc(-c3cccc(N)c3)nc2c1	TEAD-YAP block 65
CCOc1ccc(S(=O)(=O)Nc2ccccc2Br)c2cccnc12	none
CCn1c(SCC(=O)N2CCCC2)nnc1-c1c[nH]c2ccccc12	none
O=C(CC(=O)Nc1cccc(C(F)(F)F)c1)N/N=C/c1ccc2c(c1)OCO2	none
O=C(CCC1=NNC(=O)CC1)NCCN1Cc2ccccc2OC(c2ccccc2F)C1 (configuration not stated)	none
CCOc1ccc2nc(N3CCCN(Cc4cccc5nccnc45)CC3)nc(C)c2c1	none
COc1ccc2c(c1)c(C)c(C)n2CCc1ccc(C)nc1	TEAD-YAP block 50.1
O=C1c2ccc3c4c(ccc(c24)C(=O)N1CCCCO)C(=O)N(CCCCO)C3=O	TEAD-YAP block 78.9
Ic1ccc(Nc2nc3nonc3nc2N2CCCCC2)cc1	none
Cc1cc(C(=O)CSc2nc3ccccc3[nH]2)c(C)n1CC1CCCO1 (configuration not stated)	TEAD-YAP block 40
Cc1ccc2nc3c(nc2c1)-c1ccccc1C3=O	none
COc1cc(/C=C2\C(=O)ON=C2C)ccc1OCCc1ccccc1	TEAD-YAP block 38
Cc1[nH]c2ccc(F)cc2c1CCNC(=O)c1cccc([N+](=O)[O-])c1	none
S=c1[nH]c2ccccc2n2c(=S)[nH]nc12	none
CCOC(=O)c1c(NC(=O)C(C)Sc2nnc(CNC(=O)c3ccccc3F)n2-c2cccc(C)c2)sc2c1CCC2 (configuration not stated)	none
CC(=O)N(C)C1=C(N2CCCCC2)C(=O)c2ccccc2C1=O	TEAD-YAP block 91
COc1ccc2oc(=O)c(C(=O)NCCN3CCOCC3)cc2c1	none
CCOC(=O)C1CCCn2c1nc1cc(-c3ccc(OC)cc3)sc1c2=O (configuration not stated)	TEAD-YAP block 52
CCOc1ccc(S(=O)(=O)Nc2cc(OC)c(Cl)cc2OC)cc1	TEAD-YAP block 62.6
Cc1ccnc(NC(c2ccccn2)c2ccc3cccnc3c2O)c1 (configuration not stated)	TEAD-YAP block 70.7, MITF inh 69.9
COc1cccc(N/C(N)=N/c2nc(C)cc(C)n2)c1	TEAD-YAP block 53
COc1ccccc1C(=O)Nn1c(-c2ccc(C(C)(C)C)cc2)nc2ccccc2c1=O	TEAD-YAP block 40
